Hit rate of the full screen: of about 96,000 compounds, about 65 (0.07%) were called active. This excerpt belongs to a sample that is enriched for actives. A number with no mark means an inactive call. Cut-off read from the data, not from the text of the source: active = inhibition above about 25%; inactive = the rest.
test: unspecified inhibition readout at 50 µM (AID 740); conditions: unspecified screen; active compounds read high

Row | SMILES | inhibition
1 | COc1ccccc1Cn1c(=O)[nH]c2cccnc21 | inactive
2 | CC(C)NC(=O)CSc1nnc2sc3ccccc3n12 | 29.1% (active)
3 | COC(=O)c1ccc2ccn(CC(=O)NC(C)C)c2c1 | inactive
4 | Cc1sc(-c2ccccn2)nc1OC(=O)c1ccc(Cl)cc1 | inactive
5 | Cc1cc(NC(=O)c2noc3c2CCc2ccccc2-3)no1 | inactive
6 | CC1CC(C)CN(C(=O)COc2ccc(-c3nnco3)cc2)C1 (stereo not drawn) | inactive
7 | O=C(Nc1ccc2nc3n(c(=O)c2c1)CCCCC3)c1ccccn1 | 2.45%
8 | CCOc1ccc(NCc2nnc(SCC(=O)Nc3cc(C)on3)n2-c2ccc(OC)cc2)cc1 | inactive
9 | NC(=O)C1(N2CCCCC2)CCN(C(=O)CSc2nc(C(F)(F)F)cc(=O)[nH]2)CC1 | 1.15%
10 | CC(C)(C)OC(=O)NCCc1nnc(SCc2ccc(Cl)cc2)o1 | 26.6% (active)
11 | O=C(Nc1c(-c2ccccc2)nc2sccn12)c1ccccc1 | 48.5% (active)
12 | CC1CCCN(c2ccc(C(=O)NCc3cccs3)cn2)C1 (stereo not drawn) | 0.47%
13 | O=C(Nc1ccc(-c2nnc(-c3ccco3)o2)cc1)C(c1ccccc1)c1ccccc1 | 0.04%
14 | Cc1ccn2c(NC(=O)c3ccccc3)c(-c3cccs3)nc2c1 | inactive
15 | O=C(CCS(=O)(=O)c1cccc2nsnc12)NCc1ccccc1Cl | 79.1% (active)
16 | Cc1ccc(S(=O)(=O)N(CC(=O)NC2CCCCCC2)c2ccccc2F)cc1 | inactive
17 | COc1ccc(CCN(Cc2cc3cc(C)c(C)cc3nc2Cl)C(=O)C2CC2)cc1 | inactive
18 | COCCn1c(-c2cccs2)nc2c(c(=O)c3ccccc3n2C)c1=O | 12.7%
19 | CC1CCN(c2ccc(C(=O)NCc3cccs3)cn2)CC1 | inactive
20 | CC(C)CCNC(=O)C(c1cccs1)N(CC1CCCO1)C(=O)Cn1nnc2ccccc21 (stereo not drawn) | inactive
21 | O=C(COC(=O)C(Cc1ccccc1)NC(=O)c1ccco1)NC1CC1 (stereo not drawn) | 2.73%
22 | Cc1ccc(NC(=O)C2=C(O)c3sccc3N(C)S2(=O)=O)cc1 | 1.91%
23 | Cc1cc(C(=O)OCC(=O)Nc2ccc(S(=O)(=O)N3CCOCC3)cc2)c(C)o1 | inactive
24 | O=C(NC1CCCC1)C1(c2ccccc2)CCN(S(=O)(=O)c2ccccc2)CC1 | 1.06%
25 | NS(=O)(=O)c1ccc(CCNC(=O)C2CCCN2C(=O)OCc2ccccc2)cc1 (stereo not drawn) | 0.02%
26 | CS(=O)(=O)N1CCN(c2ccccc2NC(=O)Cc2ccc(Cl)cc2)CC1 | 1.42%
27 | COc1cccc(-c2nc(CS(=O)(=O)CC(=O)N3CCc4ccccc43)c(C)o2)c1 | inactive

Row | SMILES | inhibition
28 | COC(=O)c1sc(S(=O)(=O)N2CCN(c3ccccc3)CC2)c(C(=O)OC)c1C | 1.69%
29 | COCCSc1ccccc1C(=O)N1CCOCC1 | inactive
30 | COc1ccc2c(c1OC)C(=O)OC2c1c(O)n(Cc2ccc(F)cc2)c(=O)[nH]c1=O (stereo not drawn) | inactive
31 | c1ccc(OCc2nnc3sc(C4COc5ccccc5O4)nn23)cc1 (stereo not drawn) | inactive
32 | Cn1nc([N+](=O)[O-])nc1Sc1nnc(-c2ccccc2)o1 | 28.3% (active)
33 | C=CCN(c1ccc(C(=O)N2CCCC2)cc1)S(C)(=O)=O | inactive
34 | COc1ccc(NC(=O)CN2CCCC(C)C2)c([N+](=O)[O-])c1 (stereo not drawn) | 0.73%
35 | CSc1nnnn1-c1ccc(C(=O)OCC(=O)N2CCOCC2)cc1 | inactive
36 | OC(CN1CCOCC1)Cn1c(-c2cccc(Cl)c2)nc2ccccc21 (stereo not drawn) | 1.12%
37 | Cc1ccc2nc(NC(=O)C3CCN(S(=O)(=O)c4cccs4)CC3)sc2c1 | 2.46%
38 | CCOC(=O)/C=C1\SCC(=O)N1CC(=O)NC(C)C | 0.15%
39 | COc1ccc(S(=O)(=O)Nc2ccc(F)cc2)cc1N(C)S(=O)(=O)c1ccc(Cl)cc1 | inactive
40 | Cc1ccc(NC(=S)C2=C(O)c3sccc3N(C)S2(=O)=O)cc1 | 52.4% (active)
41 | Cc1ccc(C2NC(=O)Cc3ccccc32)cc1 (stereo not drawn) | 0.52%
42 | NC(=O)c1c(NC(=O)CSc2nnc(Cc3ccccc3)n2Cc2ccco2)sc2c1CCC2 | 27% (active)
43 | Cc1ccc(-c2nnc3ccc(SCC(=O)NCc4ccco4)nn23)cc1 | 2.76%
44 | COC(=O)CSc1nnc([C@H](Cc2ccccc2)NC(=O)OC(C)(C)C)o1 | 0.67%
45 | CCOC(=O)c1cnn(-c2ccccc2)c1-n1cccc1C(=O)C(=O)Nc1ccccc1 | inactive
46 | CS(=O)(=O)c1nc(-c2ccccc2)cc(C(F)(F)F)n1 | inactive
47 | O=C(Nc1ccc(Cl)cc1)N1CCCC1 | inactive
48 | CCC1CCCCN1C(=O)Nc1cccc(NC(=O)N2CCCCC2CC)c1 (stereo not drawn) | 31.9% (active)
49 | CC(=O)N1CCN(S(=O)(=O)c2cccc(C(=O)Nc3nc4c(s3)CCCC4)c2)CC1 | 0.78%
50 | O=C(c1cc(-c2ccc(Cl)cc2)n(-c2ccc(Cl)cc2Cl)n1)N1CCOCC1 | 27.9% (active)
51 | COC(=O)C(C(=O)OC)C(C[N+](=O)[O-])c1ccc(OC)cc1 (stereo not drawn) | inactive
52 | CCc1c(C)[nH]c2nc3ccccc3n2c1=O | 1.48%
53 | COC(=O)c1ccc(C2NC(=S)N(c3ccccc3)C(C)=C2C(=O)Nc2ccccc2OC)cc1 (stereo not drawn) | inactive

Reference: PubChem BioAssay AID740 (SRMLSC, 2007)
